Experimental data as given in PubChem BioAssay (Tox21).
Unmarked numbers belong to inactive results. Records with an inconclusive call do not appear. A call without a number means that no potency is given here. Active and inactive are the calls of the source. Unless noted, calls come from the whole dose curve.

How the values were obtained:
[1] = Nuclear factor erythroid 2-related factor 2/antioxidant responsive element (Nrf2/ARE) small molecule agonists: qHTS cell viability counter screen in human keratinocytes (AID 1919968; active = well fitted curve in the direction sought with a large enough effect in the repeat runs; an effect the other way counts as inactive or inconclusive; note: nearly all actives have a fitted effect of over 55% in size; note: potency is the fitted concentration of half-maximal effect)
Summary of the method: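 HaCaT ARE reporter line, 1,500 cells/well; 5 h settle, 37 C/5% CO2; cpd in DMSO pinned; 23 h exposure; CellTiter-Fluor, 1 h; fluorescence.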

[2] = Nuclear factor erythroid 2-related factor 2/antioxidant responsive element (Nrf2/ARE) small molecule agonists: luciferase reporter gene qHTS assay in human keratinocytes (AID 1919969); note: nearly all actives have a fitted effect of over 35% in size
[3] = target: Gonadotropin-releasing hormone receptor (Homo sapiens) (UniProt P30968); test: Human gonadotropin-releasing hormone receptor (GnRHR) small molecule agonists, calcium flux assay in GnRHR-HEK293 cells (AID 1920063); note: nearly all actives have a fitted effect of over 35% in size; note: potency is the fitted concentration of half-maximal effect
Summary of the method: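 GnRHR-HEK293, 1500 cells/well, 18 h 37 C/5% CO2; Ca dye 1 h 37 C; cpd pinned (DMSO), agonist mode; kinetic FL 480/540, 3 min, 1 s reads; 15 conc, n=3.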

[4] = target: KiSS-1 receptor (Homo sapiens) (UniProt Q969F8); test: Human kisspeptin (KISS1R) small molecule agonists, calcium flux assay in KISS1R-HEK293 cells (AID 1920064; active = well fitted curve in the direction sought with a large enough effect in the repeat runs; an effect the other way counts as inactive or inconclusive; note: potency is the fitted concentration of half-maximal effect)
Summary of the method: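 Stable human KISS1R HEK293 line; 18 h plating, 37 C/5% CO2; calcium dye 1 h 37 C; compound pin transfer; kinetic fluorescence Ex/Em 480/540, 3 min.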

[5] = G protein-coupled receptor (GPCR) small molecule agonists, calcium flux assay: HEK293 wild type cell line counter screen (AID 1920065); note: potency is the fitted concentration of half-maximal effect
Summary of the method: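 Kinetic fluorescence at Ex/Em 480/540, recorded every second over 3 min, served as the read-out after compound addition. Each compound was tested at 15 concentrations in triplicate on cells pre-loaded with calcium dye for 1 h.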

[6] = p53 small molecule agonists, cell-based qHTS assay with human liver microsomes (AID 1963577)
Summary of the method: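 p53RE-bla cells, 4,000/well, compound added after 5 h, with human liver microsomes 0.5 mg/mL and NADPH 0.5 mg/mL final; 16 h at 37 C, then LiveBLAzer 2 h RT, fluorescence.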

[7] = p53 small molecule agonists, cell-based qHTS assay with rat liver microsomes (AID 1963578)
Summary of the method: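 p53RE-bla cells, 4,000/well, pre-incubated 5 h, then given compounds plus rat liver microsomes (0.5 mg/mL final) and NADPH (0.5 mg/mL final). Incubation 16 h at 37 C; beta-lactamase reporter read by LiveBLAzer fluorescence after 2 h at room temperature.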

[8] = p53 small molecule agonists, cell-based qHTS assay with human liver microsomes: qHTS cell viability counter screen (AID 1963579); note: nearly all actives have a fitted effect of over 45% in size; note: potency is the fitted concentration of half-maximal effect
Summary of the method: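 p53RE-bla cells, 4,000/well, dosed 5 hours after plating, with human liver microsomes (0.5 mg/mL final) plus NADPH (0.5 mg/mL final), 16 hours at 37 C. Viability read as CellTiter-Glo luminescence after 30 min at room temperature.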

[9] = p53 small molecule agonists, cell-based qHTS assay with rat liver microsomes: qHTS cell viability counter screen (AID 1963580); note: nearly all actives have a fitted effect of over 45% in size; note: potency is the fitted concentration of half-maximal effect
Summary of the method: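 p53RE-bla HCT-116 cells (4,000/well) rested 5 h at 37 C, then given Tox21 compounds in DMSO with rat liver microsomes (0.5 mg/mL final) plus NADPH (0.5 mg/mL final) for 16 h at 37 C. Viability read by CellTiter-Glo luminescence after 30 min at room temperature.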

[10] = p53 small molecule agonists, cell-based qHTS assay: qHTS cell viability counter screen (AID 1963581); note: nearly all actives have a fitted effect of over 45% in size; note: potency is the fitted concentration of half-maximal effect
Summary of the method: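 HCT-116 p53RE-bla cells, 4,000/well, plated 5 h before compound pin transfer; 16 h at 37 C; bla substrate 2 h RT; then CellTiter-Glo, 30 min RT, luminescence.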

[11] = cAMP Responsive Elements (CRE) small molecule agonists, cell-based qHTS assay (AID 1963590)
Summary of the method: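 HEK 293T CRE-bla, 2,000 cells/well, 18 h preincubation 37 C/5% CO2; cpds (DMSO) pinned, 3 h; LiveBLAzer B/G FRET substrate, 2 h RT.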

[12] = target: Beta-2 adrenergic receptor (Homo sapiens) (UniProt P07550); test: Adrenergic beta2 receptor (ADRB2) small molecule antagonists, cell-based qHTS assay (AID 1963592); note: nearly all actives have a fitted effect of over 50% in size; note: potency is the fitted concentration of half-maximal effect
Summary of the method: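 Cells (CHO, stable ADRB2 overexpression) incubated 18-20hr at 37C; compounds added from DMSO; agonist mix (1nM isoproterenol, 100uM IBMX, 25uM Ro-20-1724) added; 0.5hr RT; d2-cAMP and anti-cAMP-cryptate added; 1hr RT; 665/615 nm read.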

[13] = target: D(2) dopamine receptor (Homo sapiens) (UniProt P14416); test: Dopamine D2 receptor (DRD2) small molecule agonists, cell-based qHTS assay (AID 1963594); note: nearly all actives have a fitted effect of over 35% in size; note: potency is the fitted concentration of half-maximal effect
Summary of the method: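 HEK293 cells stably expressing DRD2 were cultured 24 h at 37 C, then given Ro20-1724 (0.1 mM final) and compounds for 10 min at room temperature. NKH477 (200nM) was then added for 30 min. cAMP was read by HTRF.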

[14] = target: D(2) dopamine receptor (Homo sapiens) (UniProt P14416); test: Dopamine D2 receptor (DRD2) small molecule antagonists, cell-based qHTS assay (AID 1963595; active = well fitted inhibition curve with a large enough effect in the signal ratio in the repeat runs, with a control signal flat; the % refers to the signal ratio; note: potency is the fitted concentration of half-maximal effect)
Summary of the method: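 Cells were plated and grown for 24 h at 37 °C. Ro20-1724 (0.1 mM final) went in first, then compound for 10 min. NKH477 (200 nM) with quinpirole (12 nM) followed for 30 min at RT, then HTRF detection reagents for 1 h.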

[15] = target: 5-hydroxytryptamine receptor 2A (Homo sapiens) (UniProt P28223); test: 5-hydroxytryptamine receptor 2A (HTR2A) small molecule agonists, cell-based qHTS assay (AID 1963587); note: nearly all actives have a fitted effect of over 30% in size
Summary of the method: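 HTR2A-CHO cells, plated 18 h at 37 C/5% CO2, dye-loaded 1 h at 37 C; compounds in DMSO added by pin tool (agonist mode). Intracellular calcium flux read as kinetic fluorescence on FDSS over 2 min at 1 s intervals.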

[16] = target: Muscarinic acetylcholine receptor M1 (Homo sapiens) (UniProt P11229); test: Cholinergic receptor muscarinic 1 (CHRM1) small molecule antagonists, cell-based qHTS assay (AID 1963588); note: nearly all actives have a fitted effect of over 40% in size
Summary of the method: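 CHRM1-CHO calcium-flux assay, antagonist mode. Cells were seeded 18 h, dye-loaded 1 h at 37 C and given compound for 5 min at RT, then acetylcholine was added at 50nM. FDSS fluorescence was read 3 min; 15 concentrations, three runs.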

[17] = target: Muscarinic acetylcholine receptor M1 (Homo sapiens) (UniProt P11229); test: Cholinergic receptor muscarinic 1 (CHRM1) small molecule agonists, cell-based qHTS assay (AID 1963589); note: nearly all actives have a fitted effect of over 35% in size
Summary of the method: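 Human M1 in stable CHO line; 18 h plating, 1 h dye load 37 C; cpd added (agonist mode); Ca2+ fluorescence kinetic read, 1 s intervals; 15 conc, 3 runs.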

[18] = cAMP Responsive Elements (CRE) small molecule antagonists, cell-based qHTS assay (AID 1963591; active = well fitted inhibition curve with a large enough effect in the signal ratio in the repeat runs, not every such curve was filed as active; the % refers to the signal ratio)
Summary of the method: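 Beta-lactamase reporter read by FRET substrate (LiveBLAzer B/G) after 2 h at room temperature. CRE-bla HEK293T cells had received compound plus 0.25 uM (final) NKH477 for 3 h at 37 °C.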

[19] = p53 small molecule agonists, cell-based qHTS assay (AID 1963582; active = well fitted activation curve with a large enough effect in the signal ratio in the repeat runs, not every such curve was filed as active; the % refers to the signal ratio)
Summary of the method: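 Reporter line: p53RE-bla. Pre-incubation 5 h, 37 C, 5% CO2; compound (DMSO, pin tool) 16 h, 37 C; B/G FRET substrate 2 h RT; fluorescence intensity read.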

[20] = target: 5-hydroxytryptamine receptor 2A (Homo sapiens) (UniProt P28223); test: 5-hydroxytryptamine receptor 2A (HTR2A) small molecule antagonists, cell-based qHTS assay (AID 1963586); note: nearly all actives have a fitted effect of over 45% in size
Summary of the method: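 Antagonist-mode intracellular calcium assay: DOI (4 nM) added after 5 min compound pre-incubation at room temperature to dye-loaded HTR2A-CHO cells. Fluorescence followed for 3 min, sampled every second.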

Chain of KiSS-1 receptor (Homo sapiens) (Q969F8 whole entry, looked up): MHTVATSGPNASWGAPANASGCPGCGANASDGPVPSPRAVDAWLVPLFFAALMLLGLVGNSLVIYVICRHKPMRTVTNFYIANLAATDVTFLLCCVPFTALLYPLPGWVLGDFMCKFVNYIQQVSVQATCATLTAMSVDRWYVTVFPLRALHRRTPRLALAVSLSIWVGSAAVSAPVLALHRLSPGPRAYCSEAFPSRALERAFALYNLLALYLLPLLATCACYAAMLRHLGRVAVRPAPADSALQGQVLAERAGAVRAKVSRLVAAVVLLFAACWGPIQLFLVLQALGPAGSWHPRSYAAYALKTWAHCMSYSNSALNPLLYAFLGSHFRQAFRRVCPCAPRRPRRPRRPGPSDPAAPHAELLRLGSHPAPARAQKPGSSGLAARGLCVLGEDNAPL
Chain of Beta-2 adrenergic receptor (Homo sapiens) (P07550 whole entry, looked up): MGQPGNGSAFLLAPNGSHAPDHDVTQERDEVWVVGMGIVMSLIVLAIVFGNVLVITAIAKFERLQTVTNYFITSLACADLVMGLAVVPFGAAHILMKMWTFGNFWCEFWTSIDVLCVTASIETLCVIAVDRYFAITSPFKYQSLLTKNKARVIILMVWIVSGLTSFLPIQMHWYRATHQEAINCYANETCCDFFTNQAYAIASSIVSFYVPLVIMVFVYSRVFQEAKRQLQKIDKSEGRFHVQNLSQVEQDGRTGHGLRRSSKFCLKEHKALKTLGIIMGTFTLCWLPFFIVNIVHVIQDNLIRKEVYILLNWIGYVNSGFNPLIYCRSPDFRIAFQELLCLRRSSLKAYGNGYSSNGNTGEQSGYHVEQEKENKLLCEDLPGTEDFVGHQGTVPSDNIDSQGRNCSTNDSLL
Chain of Gonadotropin-releasing hormone receptor (Homo sapiens) (P30968 whole entry, looked up): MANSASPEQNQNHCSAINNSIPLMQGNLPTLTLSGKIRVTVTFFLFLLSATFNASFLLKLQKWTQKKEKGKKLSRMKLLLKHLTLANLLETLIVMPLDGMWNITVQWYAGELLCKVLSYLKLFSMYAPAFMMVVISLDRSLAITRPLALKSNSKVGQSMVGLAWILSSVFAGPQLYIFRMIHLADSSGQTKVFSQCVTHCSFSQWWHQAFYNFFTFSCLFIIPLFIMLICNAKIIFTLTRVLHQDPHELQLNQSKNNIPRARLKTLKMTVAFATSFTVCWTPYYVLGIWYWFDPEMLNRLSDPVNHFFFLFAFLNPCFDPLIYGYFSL
Chain of Muscarinic acetylcholine receptor M1 (Homo sapiens) (P11229 whole entry, looked up): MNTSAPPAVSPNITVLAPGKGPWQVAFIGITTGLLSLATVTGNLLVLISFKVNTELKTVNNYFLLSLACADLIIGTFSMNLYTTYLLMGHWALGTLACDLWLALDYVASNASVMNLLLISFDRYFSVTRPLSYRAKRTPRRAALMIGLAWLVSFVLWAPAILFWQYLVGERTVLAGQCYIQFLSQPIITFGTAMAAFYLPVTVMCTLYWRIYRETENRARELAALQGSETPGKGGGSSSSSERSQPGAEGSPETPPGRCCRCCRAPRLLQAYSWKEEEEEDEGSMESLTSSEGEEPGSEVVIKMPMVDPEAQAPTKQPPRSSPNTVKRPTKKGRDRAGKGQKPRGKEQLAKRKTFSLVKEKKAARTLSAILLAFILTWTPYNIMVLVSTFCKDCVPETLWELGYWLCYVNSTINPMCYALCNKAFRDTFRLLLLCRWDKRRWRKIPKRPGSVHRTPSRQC
Chain of 5-hydroxytryptamine receptor 2A (Homo sapiens) (P28223 whole entry, looked up): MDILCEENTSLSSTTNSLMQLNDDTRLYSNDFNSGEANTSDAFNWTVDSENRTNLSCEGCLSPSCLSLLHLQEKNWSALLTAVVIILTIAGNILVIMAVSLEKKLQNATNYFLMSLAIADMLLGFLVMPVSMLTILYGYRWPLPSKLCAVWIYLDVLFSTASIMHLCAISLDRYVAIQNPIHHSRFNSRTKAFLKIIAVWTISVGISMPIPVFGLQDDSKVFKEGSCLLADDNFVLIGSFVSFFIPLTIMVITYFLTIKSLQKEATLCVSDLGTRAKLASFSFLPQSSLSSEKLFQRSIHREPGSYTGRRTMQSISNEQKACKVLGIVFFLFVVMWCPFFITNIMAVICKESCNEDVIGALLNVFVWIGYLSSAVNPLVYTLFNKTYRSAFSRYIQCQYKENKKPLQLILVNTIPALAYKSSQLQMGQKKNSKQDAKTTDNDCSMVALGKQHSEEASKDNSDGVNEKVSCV
Chain of D(2) dopamine receptor (Homo sapiens) (P14416 whole entry, looked up): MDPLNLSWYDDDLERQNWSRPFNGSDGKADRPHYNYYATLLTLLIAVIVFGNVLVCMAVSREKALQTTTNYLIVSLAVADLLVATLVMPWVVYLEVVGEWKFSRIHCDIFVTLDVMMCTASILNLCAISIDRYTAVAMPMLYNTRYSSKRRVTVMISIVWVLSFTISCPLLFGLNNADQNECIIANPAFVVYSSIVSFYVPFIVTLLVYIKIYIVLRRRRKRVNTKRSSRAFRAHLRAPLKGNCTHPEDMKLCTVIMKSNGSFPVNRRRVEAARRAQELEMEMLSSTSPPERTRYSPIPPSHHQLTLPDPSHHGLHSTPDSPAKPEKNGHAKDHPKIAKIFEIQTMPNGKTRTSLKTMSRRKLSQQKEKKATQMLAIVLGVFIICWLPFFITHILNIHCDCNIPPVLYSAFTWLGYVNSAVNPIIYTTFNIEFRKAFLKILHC

Structure (SMILES)	Potency [1]	Potency [2]	Potency [3]	Potency [4]	Potency [5]	Potency [6]	Potency [7]	Potency [8]	Potency [9]	Potency [10]	Potency [11]	Potency [12]	Potency [13]	Potency [14]	Potency [15]	Potency [16]	Potency [17]	Potency [18]	Potency [19]	Potency [20]
CC[C@]1(O)CC[C@H]2[C@@H]3CCC4=CCCC[C@@H]4[C@H]3CC[C@@]21C	inactive	inactive	inactive	inactive	inactive	inactive	inactive	inactive	inactive	inactive	inactive	inactive	inactive	inactive						
COc1cc(CC#N)cc(OC)c1OC	inactive	inactive	inactive	inactive	inactive	inactive	inactive	inactive	inactive	inactive	inactive	inactive		inactive	inactive	inactive	inactive	inactive		
CCCCS(=O)(=O)Cl	inactive	inactive	inactive	inactive	inactive	inactive	inactive	inactive	inactive		inactive	inactive	inactive	inactive	inactive			inactive	inactive	inactive
COc1ccc(C=O)cc1O	inactive	inactive	inactive	inactive	inactive	inactive	inactive	inactive	inactive		inactive	inactive	inactive	inactive	inactive		inactive	inactive	inactive	inactive
CCCCCl	inactive	inactive	inactive	inactive	inactive	inactive	inactive	inactive	inactive		inactive	inactive	inactive	inactive	inactive	inactive	inactive	inactive	inactive	inactive
C[C@@H]1CC[C@@]2(OC1)O[C@H]1[C@@H](O)[C@H]3[C@@H]4CC[C@H]5C[C@@H](O[C@@H]6O[C@H](CO)[C@H](O[C@@H]7O[C@H](CO)[C@@H](O)[C@H](O[C@@H]8OC[C@@H](O)[C@H](O)[C@H]8O)[C@H]7O[C@@H]7O[C@H](CO)[C@@H](O)[C@H](O[C@@H]8O[C@H](CO)[C@@H](O)[C@H](O)[C@H]8O)[C@H]7O)[C@H](O)[C@H]6O)[C@H](O)C[C@]5(C)[C@H]4CC[C@]3(C)[C@H]1[C@@H]2C	8.17 µM (active)	inactive	0.735 µM (active)	23.2 µM (active)	41.3 µM (active)	inactive	inactive	13.7 µM (active)	13.7 µM (active)	13.7 µM (active)		64.9 µM (active)	51.5 µM (active)	2.3 µM (active)				inactive		
BrCCCCBr	inactive	inactive	inactive	inactive	inactive	inactive	inactive	inactive	inactive		inactive		inactive	inactive	inactive	inactive	inactive		inactive	inactive
